Records with an inconclusive call do not appear. Activity calls are given as the source filed them. The call rests on the fitted dose curve; in most records, active means well fitted inhibition curve with a large enough effect; inconclusive means small, poorly fitted or top-dose-only effect; inactive means no such curve, though single readings can be large or run the other way.
Assay: Primary qHTS for inhibitors of nuclear receptor binding SET domain protein 2 (NSD2) in an RCH-ACV wild type WT cells (2C) (AID 1645877); further: nearly all actives have a fitted effect of over 70% in size
Conditions: RCH-ACV (leukaemia line) NSD2 WT (2C) viability, CellTiter-Glo, 72 h; series mostly up to 44.9 µM; activity change, negative = cell killing: at the top concentration
On the % scale 0 is the no-effect control and ±100 the full control effect; potency means the concentration at half of the fitted maximal effect.

Row | Compound | Potency | activity change, negative = cell killing | outcome
1 | CCC1C(=O)N(C)c2cnc(Nc3ccc(C(=O)NC4CCC(N5CCN(CC6CC6)CC5)CC4)cc3OC)nc2N1C(C)C (stereo not drawn) | 0.0258 µM (active) |  | 
2 | Cc1nc(NC(=O)N2CCCC2C(N)=O)sc1-c1csc(C(C)(C)C)n1 (stereo not drawn) | 4.09 µM (active) |  | 
3 | Cc1cc(O)cc(O[C@@H]2O[C@H](CO)[C@@H](O)[C@H](O)[C@H]2O)c1 |  | -12% (inactive) | 
4 | C=C[C@H]1C(O[C@@H]2O[C@H](CO)[C@@H](O)[C@H](O)[C@H]2O)OC=C2C(=O)N3CCc4c([nH]c5ccccc45)C3CC21 (stereo partly drawn) |  | -25.8% [at 17.3 µM] (inactive) | 
5 | Nc1ncnc2c1ncn2CCNCCCCCO |  | -0.461% (inactive) | 
6 | C/C=C(\C)C(=O)OCC1OC(OC2OC(COC(=O)/C(C)=C/C)C(OC3OC(CO)C(OC(=O)/C(C)=C/C)C(OC(=O)/C(C)=C/C)C3O)C(O)C2O)C(O)C(O)C1OC1OC(CO)C(OC(=O)/C(C)=C/C)C(OC(=O)/C(C)=C/C)C1O (stereo not drawn) |  | -15.3% [at 9.23 µM] (inactive) | 
7 | C[C@@H]1O[C@@H](O[C@H]2[C@H](O[C@H]3[C@H](O)[C@@H](C(=O)O)O[C@@H](O[C@H]4CC[C@@]5(C)C(CC[C@]6(C)C5CC[C@]57OC[C@@]8(CCC(C)(C)CC85)[C@H](O)C[C@]76C)C4(C)C)[C@@H]3O[C@@H]3O[C@H](CO)[C@@H](O[C@@H]4OC[C@@H](O)[C@H](O)[C@H]4O)[C@H](O)[C@H]3O)O[C@H](CO)[C@H](O)[C@@H]2O)[C@H](O)[C@H](O)[C@H]1O (stereo partly drawn) |  | -1.94% [at 9.23 µM] (inactive) | 
8 | CC1=CC2C(CC1OC1OC(CO)C(O)C(O)C1O)C(C)CC(=O)C2C(C)C (stereo not drawn) |  | -11% (inactive) | 
9 | CC1(C)CCCC2(C)C=C(C(=O)O)C(O)CC12 (stereo not drawn) |  | -8.06% (inactive) | 
10 | C[C@H](C/C=C/C(C)(C)O)[C@H]1CC[C@@]2(C)[C@@H]3[C@@H](O[C@@H]4O[C@H](CO)[C@@H](O)[C@H](O)[C@H]4O)C=C4C(CC[C@H](O)C4(C)C)[C@]3(C=O)CC[C@]12C (stereo partly drawn) |  | -23.7% [at 17.3 µM] (inactive) | 
11 | CC12CCC3c4ccc(O)cc4CCC3C1CC(OC1OC(C(=O)O)C(O)C(O)C1O)C2O (stereo not drawn) |  |  | inactive
12 | C[C@@H]1O[C@@H](O[C@H]2[C@H](O)[C@@H](O)[C@H](OC3CCC4(C)C5CCC(C)(C(CO)OC6OC(CO)C(O)C(O)C6O)CC5=CCC4C3(C)C)O[C@@H]2CO)[C@H](O)[C@H](O)[C@H]1O (stereo partly drawn) |  | -10.3% [at 17.3 µM] (inactive) | 
13 | O=C1C=CC2OC(c3ccccc3)C(O)C2O1 (stereo not drawn) | 4.59 µM (active) |  | 

Source: PubChem BioAssay (NCATS)
